PHOSPHO1 block: PHOSPHO1 (human) inhibition | inhibition, % at 13.3 µM | actives 1.1% (n = 290,000) | recombinant PHOSPHO1, absorbance phosphatase assay; in the data active = inhibition above about 60%
Target sequence (Q8TCT1 whole entry, looked up): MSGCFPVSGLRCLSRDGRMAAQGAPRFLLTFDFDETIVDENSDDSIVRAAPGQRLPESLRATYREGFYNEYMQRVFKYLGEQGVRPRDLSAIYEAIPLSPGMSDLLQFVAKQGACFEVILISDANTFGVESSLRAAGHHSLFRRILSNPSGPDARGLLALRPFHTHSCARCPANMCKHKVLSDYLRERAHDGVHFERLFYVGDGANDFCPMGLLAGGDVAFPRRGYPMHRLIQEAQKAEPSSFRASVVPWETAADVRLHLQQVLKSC
A3G deaminase: blocks human APOBEC3G single-stranded DNA deamination; recombinant A3G, ssDNA deamination FAM/TAMRA fluorescence; Q9HC16; actives 0.28% (n = 330,000); inhibition, % at 20 µM;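 active = inhibition of at least 40% at 20 µM, with no more than 30% in the related APOBEC3A deaminase screen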;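 also: plate controls were DMSO wells with A3G for no effect and wells lacking A3G enzyme for full effect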
MITF TRPM1 HTS: activators of MITF-driven TRPM1 promoter activity in SK-MEL-5 cells; actives 0.75% (n = 300,000); AID 588334; SK-MEL-5 TRPM1-promoter luciferase, 24 h; % of positive control, neutral wells = 0; activation, % at 12.5 µM;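 active = mean activation of at least 80% with every replicate also reaching 80%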;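 also: 0% = neutral control wells and 100% = parthenolide positive control wells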
A3A deaminase: human APOBEC3A DNA deaminase inhibition; recombinant A3A, FAM/TAMRA ssDNA deamination fluorescence; inhibition, % at 20 µM; actives 0.41% (n = 330,000);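 active = at least 40% inhibition at 20 µM here, with at most 30% in a related deaminase screen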;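 also: plate controls were A3A with DMSO for no effect and wells lacking A3A enzyme for full effect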
Wnt act: activates Wnt/beta-catenin signaling in a reporter cell assay. AID 743398. activator, plate reader. actives 1.2% (n = 300,000). activation, % at 9.35 µM; in the data active = activation above about 30%, passing the limit was not always enough;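 also: 0% = neutral control wells and 100% = positive control wells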
esBAF inh: inhibitors of esBAF chromatin remodeling in mouse ES cells; Bmi1-luciferase knock-in reporter, 24 h; 100% = twice the neutral-well signal; reporter increase, % at 12.5 µM; actives 2% (n = 350,000); AID 602393; in the data active = activation above about 40%;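 also: 0% = median of the plate's neutral control wells and 100% = double that signal; a rise in the Bmi1 reporter signal indicates esBAF inhibition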
Starred values were filed as active, the others as inactive. Only some compounds are listed: those with a hit (about 3.6% of all), similar ones and a draw of the others.

CCc1cccc(NC(=O)c2cnn(-c3ccccc3)c2C)c1 was read as PHOSPHO1 block 18, A3G deaminase -2, A3A deaminase -1, Wnt act 5 and esBAF inh 14.
`CS(=O)(=O)N1CCN(c2ccc(NC(=O)c3ccc(Br)o3)cc2)CC1` gave PHOSPHO1 block 4, A3G deaminase -3, MITF TRPM1 HTS inconclusive, A3A deaminase -3, Wnt act 57* and esBAF inh 29.
O=C(NCCc1ccc(F)cc1)c1cccc(NC(=O)c2ccccc2)c1 was read as PHOSPHO1 block 39, A3G deaminase -2, MITF TRPM1 HTS 18, A3A deaminase 2, Wnt act 5 and esBAF inh 65*.
Screening Cc1nnc(SCC(=O)Nc2ccc(N3CCOCC3)cc2)o1 returned PHOSPHO1 block 63*, A3G deaminase 2, MITF TRPM1 HTS 1, A3A deaminase 24 and esBAF inh 3.
`O=C(Cn1cnc2c(oc3ccccc32)c1=O)c1ccccc1` gave PHOSPHO1 block 6, A3G deaminase -4, A3A deaminase -2, Wnt act 49* and esBAF inh 70*.
`NCC12CC3CC(C1)CC(c1ccc(Br)cc1)(C3)C2` gave PHOSPHO1 block 27, A3G deaminase -12, MITF TRPM1 HTS 6, A3A deaminase -3, Wnt act 2 and esBAF inh -2.
`Cc1cccc(N2CCN(C(=O)CNC(=O)C3CCCCC3)CC2)c1C` gave A3G deaminase -4, MITF TRPM1 HTS 22, A3A deaminase -5, Wnt act 3 and esBAF inh inconclusive.
`C[C@@H]1CCCCO[C@@H](CN(C)C(=O)c2ccncc2)[C@H](C)CN([C@H](C)CO)C(=O)c2cc(NC(=O)c3ccccc3)ccc2O1` gave esBAF inh 1.
For CC(C)NC(=O)c1sc2nc3c(c(-c4cccs4)c2c1N)CN(C)CC3 the results were PHOSPHO1 block 63*, A3G deaminase 0, MITF TRPM1 HTS 10, A3A deaminase -2 and esBAF inh 5.
For CN(C)CCCNC(=O)C[C@H]1CC[C@H]2[C@H](COc3ccc(NC(=O)c4ccccc4F)cc3C(=O)N2C)O1 the results were esBAF inh 13.
Screening CCCNC(=O)Nc1ccc2c(c1)OC[C@H](C)N(CCC)C[C@H](C)[C@@H](OC)CN(C)C2=O returned esBAF inh 1.
`O=C(Nc1ccc2c(c1)[C@@H]1C[C@H](CC(=O)N3CCOCC3)O[C@@H](CO)[C@@H]1O2)Nc1ccccc1F` gave esBAF inh 0.
Screening O=[N+]([O-])c1ccccc1/C=C/c1ccc2ccccc2n1 returned PHOSPHO1 block 34, A3G deaminase -3, MITF TRPM1 HTS 75, A3A deaminase -8, Wnt act 12 and esBAF inh 52*.
Cc1ccc(NC(=O)CN2CCCC2c2cccn2C)c(Br)c1 (stereo not given) was read as A3G deaminase -7, MITF TRPM1 HTS 109*, A3A deaminase -3, Wnt act 10 and esBAF inh 16.
Screening COc1ccc(NC(=O)N2CCc3ccccc3C2)cc1OC returned PHOSPHO1 block 28, A3G deaminase 1, MITF TRPM1 HTS -1, A3A deaminase 3, Wnt act 0 and esBAF inh 9.
For CC(=O)c1ccc(OCc2cc(C(=O)NC(C)CCn3cccn3)no2)cc1 (stereo not given) the results were A3G deaminase -6, MITF TRPM1 HTS 78, A3A deaminase -3, Wnt act 14 and esBAF inh 71*.
Cc1cc(C)nc(N/N=C/c2ccccc2OCc2ccc(Cl)cc2)n1 was read as PHOSPHO1 block 13, A3G deaminase -4, MITF TRPM1 HTS 24, A3A deaminase -3 and Wnt act 35*.
COc1ccccc1CC(=O)Nc1ccc(-c2noc(COc3ccc(Br)cc3)n2)cc1 was read as PHOSPHO1 block 21, A3G deaminase -1 and A3A deaminase 3.
O=C(/C=C/c1ccc([N+](=O)[O-])cc1)Nc1cccnc1 was read as PHOSPHO1 block 52, A3G deaminase -2, MITF TRPM1 HTS 8, A3A deaminase -3, Wnt act 38* and esBAF inh 23.
C[C@H]1CCCCO[C@@H](CN(C)Cc2ccc(C(F)(F)F)cc2)[C@@H](C)CN([C@@H](C)CO)C(=O)c2cc(NC(=O)Nc3ccc4c(c3)OCO4)ccc2O1 was read as esBAF inh 2.
`O=c1[nH]c2ccccc2nc1-c1ccccc1` gave PHOSPHO1 block 8, A3G deaminase 0, MITF TRPM1 HTS 12, A3A deaminase 3 and Wnt act 24.
